Measured values published in PubChem BioAssay (EPA / NIEHS).
Values joined by “and” are separate entries in the source; they are usually repeats but may differ in a detail not shown here. Equal entries are not always repeated. A structure can be active in one record and inactive in another. Active and inactive are the calls of the source. Rule for the calls: active = hit-call score of the fitted dose curve at least 0.9, where 1 is the maximum; inactive = score below 0.9.

Legend:
[1] = biological target: Bile acid receptor (Homo sapiens) (UniProt Q96RI1); test: ATG_IR1_CIS: Attagene CIS-FACTORIAL HepG2 Assay for human Nuclear Receptor Subfamily 1 Group H Member 4 (NR1H4), IR1 submotif (AID 2282946); details: IR1 reporter transcription, actives raise or lower the signal
In short: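 Transient MRTU transfection, HepG2; 24 h dosing; RNA → RT-PCR → 6-FAM primer extension → HpaI digest → capillary electrophoresis fluorescence. Gain/loss of signal fitted relative to DMSO.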

[2] = ATG_GRE_CIS: Attagene CIS-FACTORIAL HepG2 Assay for human Glucocorticoid Response Elements (GRE) (AID 2282947); details: HepG2 GRE cis-reporter, Attagene multiplex mRNA; actives raise or lower the signal
In short: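 Following 24 h chemical exposure of transiently transfected HepG2 cells, total RNA was reverse-transcribed and reporter cDNA amplified, fluorescently labelled and sized by capillary electrophoresis. Signal gain or loss was fitted relative to DMSO vehicle.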

[3] = ATG_ISRE_CIS: Attagene CIS-FACTORIAL HepG2 Assay for human Interferon Regulatory Factor 1 (IRF1) binding to an Interferon-Stimulated Response Element (ISRE) (AID 2282948); details: HepG2 ISRE cis-reporter (Attagene), mRNA transcription readout; actives raise or lower the signal
In short: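 Transfected HepG2 (multiple reporter transcription units, cis elements) dosed 24 h. RNA → oligo(dT) RT → PCR → 6-FAM primer extension → HpaI → CE. DMSO = negative control/baseline.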

[4] = ATG_M_32_CIS: Attagene CIS-FACTORIAL HepG2 Assay for M32 Transcription Factor (Internal Marker) (AID 2282949); details: HepG2 Attagene cis-factorial M32 reporter, mRNA; actives raise or lower the signal;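 note: background control marker of the multiplexed CIS panel rather than a real target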
In short: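 HepG2 cells transiently transfected with multiplexed cis-regulated reporter units, dosed 24 h. Reporter mRNA quantified by RT-PCR, 6-FAM labelling, HpaI digestion and capillary electrophoresis; bidirectional fit vs DMSO.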

[5] = biological target: Hypoxia-inducible factor 1-alpha (Homo sapiens) (UniProt Q16665); test: ATG_HIF1a_CIS: Attagene CIS-FACTORIAL HepG2 Assay for human Hypoxia Inducible Factor 1 (HIF1A) (AID 2282951); details: HepG2 Attagene cis-factorial HIF1a reporter transcription; actives raise or lower the signal
In short: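 Measures endogenous transcription-factor activity through cis-regulated reporter mRNA in HepG2. Cells dosed 24 h; transcripts quantified by RT-PCR with 6-FAM-labelled products separated by capillary electrophoresis; DMSO serves as negative control.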

[6] = biological target: Hepatocyte nuclear factor 6 (Homo sapiens) (UniProt Q9UBC0); test: ATG_HNF6_CIS: Attagene CIS-FACTORIAL HepG2 Assay for human Hepatocyte Nuclear Factor 6 (HNF6) (AID 2282952); details: HepG2 Attagene cis-factorial HNF6 reporter transcription; actives raise or lower the signal
In short: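 HepG2, transient MRTU transfection (cis promoters); 24 h chemical exposure; total RNA → oligo(dT) RT → PCR → 6-FAM labelling → HpaI cut → CE; bidirectional fit vs DMSO.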

[7] = biological target: Heat shock factor protein 1 (Homo sapiens) (UniProt Q00613); test: ATG_HSE_CIS: Attagene CIS-FACTORIAL HepG2 Assay for human Heat Shock Transcription Factor 1 (HSE) (AID 2282953); details: HepG2 HSE cis-reporter, Attagene RNA transcription; actives raise or lower the signal
In short: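 HepG2 cells transiently transfected with multiple reporter transcription units under cis-regulatory promoter control, measuring endogenous transcription factor activity. After 24 h chemical exposure, reporter mRNA quantified by RT-PCR, fluorescent labelling, HpaI digestion and capillary electrophoresis; bidirectional fit versus DMSO.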

[8] = ATG_MRE_CIS: Attagene CIS-FACTORIAL HepG2 Assay for human Metal Responsive Element (MRE) (AID 2282954); details: HepG2 MRE cis-reporter transcription, Attagene multiplex; actives raise or lower the signal
In short: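 Step one: transfect HepG2 with cis-regulated reporter units. Step two: dose 24 h. Step three: isolate RNA, RT-PCR, 6-FAM label, HpaI digest, capillary electrophoresis. Fit bidirectionally to DMSO.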

[9] = ATG_PBREM_CIS: Attagene CIS-FACTORIAL HepG2 Assay for human Phenobarbital-responsive Enhancer Module (PBREM) (AID 2282955); details: HepG2 PBREM cis-reporter, Attagene multiplexed transcription; actives raise or lower the signal
In short: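 Fluorescence of labelled reporter cDNA fragments, resolved by capillary electrophoresis, gives mRNA induction in transfected HepG2 cells treated for 24 h; DMSO serves as negative control and baseline.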

[10] = ATG_M_06_CIS: Attagene CIS-FACTORIAL HepG2 Assay for M06 Transcription Factor (Internal Marker) (AID 2282950); details: HepG2 Attagene CIS-FACTORIAL M06 internal marker reporter; actives raise or lower the signal
In short: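 HepG2 cells transiently transfected with cis-regulated multiple reporter transcription units were exposed to chemical for 24 h; reporter mRNA was quantified by RT-PCR, 6-FAM primer labelling, HpaI digestion and capillary electrophoresis, fitted bidirectionally against DMSO.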

Sequence of Hepatocyte nuclear factor 6 (Homo sapiens) (Q9UBC0 whole entry, looked up): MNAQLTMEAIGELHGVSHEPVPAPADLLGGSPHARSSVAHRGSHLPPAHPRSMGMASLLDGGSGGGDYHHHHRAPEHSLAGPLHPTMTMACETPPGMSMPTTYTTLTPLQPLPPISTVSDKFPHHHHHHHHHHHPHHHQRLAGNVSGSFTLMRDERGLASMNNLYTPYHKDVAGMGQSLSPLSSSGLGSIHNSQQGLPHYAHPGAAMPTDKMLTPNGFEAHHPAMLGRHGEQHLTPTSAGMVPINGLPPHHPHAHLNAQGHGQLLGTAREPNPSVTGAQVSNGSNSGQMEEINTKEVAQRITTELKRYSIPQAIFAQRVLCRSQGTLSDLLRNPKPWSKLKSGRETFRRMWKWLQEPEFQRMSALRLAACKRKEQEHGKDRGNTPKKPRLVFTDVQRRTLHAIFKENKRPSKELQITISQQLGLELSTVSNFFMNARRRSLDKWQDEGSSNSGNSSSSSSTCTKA
Sequence of Heat shock factor protein 1 (Homo sapiens) (Q00613 whole entry, looked up): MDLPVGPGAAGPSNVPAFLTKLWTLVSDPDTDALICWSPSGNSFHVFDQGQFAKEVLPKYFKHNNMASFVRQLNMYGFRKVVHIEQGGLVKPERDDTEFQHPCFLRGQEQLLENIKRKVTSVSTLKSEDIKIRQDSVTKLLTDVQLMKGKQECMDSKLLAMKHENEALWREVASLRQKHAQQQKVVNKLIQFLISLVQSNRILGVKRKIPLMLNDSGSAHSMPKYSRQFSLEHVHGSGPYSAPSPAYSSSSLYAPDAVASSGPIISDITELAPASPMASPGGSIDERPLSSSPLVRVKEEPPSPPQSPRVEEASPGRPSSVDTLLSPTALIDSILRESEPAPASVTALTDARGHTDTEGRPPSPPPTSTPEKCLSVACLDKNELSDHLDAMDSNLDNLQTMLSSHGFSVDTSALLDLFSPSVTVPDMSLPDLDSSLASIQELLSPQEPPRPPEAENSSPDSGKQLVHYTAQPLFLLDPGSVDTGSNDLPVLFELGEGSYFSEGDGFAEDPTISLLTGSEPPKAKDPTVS
Sequence of Bile acid receptor (Homo sapiens) (Q96RI1 whole entry, looked up): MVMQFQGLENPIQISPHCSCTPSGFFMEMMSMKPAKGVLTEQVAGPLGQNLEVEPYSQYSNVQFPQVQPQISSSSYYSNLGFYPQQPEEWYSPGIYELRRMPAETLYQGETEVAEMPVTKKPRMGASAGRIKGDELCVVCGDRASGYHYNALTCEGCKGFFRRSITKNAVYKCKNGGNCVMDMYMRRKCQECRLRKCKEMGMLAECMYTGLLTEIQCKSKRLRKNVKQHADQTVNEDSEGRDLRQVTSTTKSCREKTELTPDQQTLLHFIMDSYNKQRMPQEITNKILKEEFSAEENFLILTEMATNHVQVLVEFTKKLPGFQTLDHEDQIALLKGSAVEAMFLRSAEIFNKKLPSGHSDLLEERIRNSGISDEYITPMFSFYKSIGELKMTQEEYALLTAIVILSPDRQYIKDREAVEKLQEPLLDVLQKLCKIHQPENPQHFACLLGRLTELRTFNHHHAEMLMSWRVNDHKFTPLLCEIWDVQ
Sequence of Hypoxia-inducible factor 1-alpha (Homo sapiens) (Q16665 whole entry, looked up): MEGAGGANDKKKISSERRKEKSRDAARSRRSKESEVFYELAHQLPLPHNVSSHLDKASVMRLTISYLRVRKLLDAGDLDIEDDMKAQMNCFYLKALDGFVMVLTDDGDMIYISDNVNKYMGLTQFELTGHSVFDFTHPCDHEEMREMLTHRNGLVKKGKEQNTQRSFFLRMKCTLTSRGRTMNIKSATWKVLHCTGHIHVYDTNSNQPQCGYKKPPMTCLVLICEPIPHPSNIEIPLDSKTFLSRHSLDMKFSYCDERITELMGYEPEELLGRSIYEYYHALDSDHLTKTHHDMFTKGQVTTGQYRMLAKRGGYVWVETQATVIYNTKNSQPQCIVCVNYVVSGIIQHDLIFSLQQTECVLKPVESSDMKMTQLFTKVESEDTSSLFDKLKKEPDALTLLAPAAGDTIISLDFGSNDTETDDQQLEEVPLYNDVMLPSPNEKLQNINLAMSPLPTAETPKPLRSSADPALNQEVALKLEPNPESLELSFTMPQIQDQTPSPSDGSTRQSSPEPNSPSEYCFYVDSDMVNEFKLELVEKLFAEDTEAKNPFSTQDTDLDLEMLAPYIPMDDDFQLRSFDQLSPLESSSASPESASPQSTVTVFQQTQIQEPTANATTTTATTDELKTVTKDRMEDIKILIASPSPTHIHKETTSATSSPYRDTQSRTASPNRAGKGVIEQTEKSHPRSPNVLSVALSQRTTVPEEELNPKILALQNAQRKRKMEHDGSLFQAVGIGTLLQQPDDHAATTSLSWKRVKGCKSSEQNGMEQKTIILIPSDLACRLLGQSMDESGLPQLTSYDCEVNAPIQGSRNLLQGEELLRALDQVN

| Structure (SMILES) | outcome [1] | outcome [2] | outcome [3] | outcome [4] | outcome [5] | outcome [6] | outcome [7] | outcome [8] | outcome [9] | outcome [10] | AC50 [8] | AC50 [9] | AC50 [7] | AC50 [1] | AC50 [3] | AC50 [4] | AC50 [2] | AC50 [5] |
| --- | --- | --- | --- | --- | --- | --- | --- | --- | --- | --- | --- | --- | --- | --- | --- | --- | --- | --- |
| COC(=O)c1cccc(C)c1S(=O)(=O)NC(=O)Nc1nc(OCC(F)(F)F)nc(N(C)C)n1 | inactive | inactive | inactive | inactive | inactive | inactive | inactive | inactive | inactive | – | – | – | – | – | – | – | – | – |
| OB(O)O | inactive | inactive | inactive | inactive | inactive | inactive | inactive | inactive | inactive | – | – | – | – | – | – | – | – | – |
| c1ccc2[nH]c(-c3cscn3)nc2c1 | inactive | inactive | inactive | inactive | inactive | inactive | inactive | inactive | inactive | inactive | – | – | – | – | – | – | – | – |
| C#CCOC(=O)[C@@H](C)Oc1ccc(Oc2ncc(Cl)cc2F)cc1 | inactive | inactive | inactive | inactive | inactive | inactive | – | inactive | inactive | – | – | – | – | – | – | – | – | – |
| COC(=O)CSc1cc(N=c2sc(=O)n3n2CCCC3)c(F)cc1Cl | inactive | inactive | inactive | inactive | inactive | inactive | inactive | inactive | inactive | inactive | – | – | – | – | – | – | – | – |
| CCOC(=O)c1ccc(O)cc1 | inactive | inactive | inactive | inactive | inactive | inactive | inactive | inactive | inactive | – | – | – | – | – | – | – | – | – |
| O=C(Nc1ccc([N+](=O)[O-])cc1Cl)c1cc(Cl)ccc1O | inactive | inactive | inactive | inactive | – | inactive | inactive | – | – | – | 0.947 µM (active) | 0.7 µM (active) | – | – | – | – | – | – |
| CCOC(=O)C(C)Oc1ccc(Oc2nc3ccc(Cl)cc3o2)cc1 (configuration not stated) | inactive | inactive | inactive | inactive | inactive | inactive | inactive | inactive | inactive | – | – | – | – | – | – | – | – | – |
| Cc1nn(C)c(Oc2ccccc2)c1C=NOCc1ccc(C(=O)OC(C)(C)C)cc1 | inactive | inactive | inactive | inactive | inactive | inactive | – | – | – | inactive | 1.88 µM (active) | – | 9.45 µM (active) | – | – | – | – | – |
| CCOC(=O)[C@H](C)Oc1ccc(Oc2nc3ccc(Cl)cc3o2)cc1 | inactive | inactive | inactive | inactive | inactive | inactive | inactive | inactive | inactive | inactive | – | – | – | – | – | – | – | – |
| CC(C)CCCCCCc1ccc(O)cc1 | inactive | inactive | inactive | inactive | inactive | inactive | inactive | inactive | inactive | – | 16.3 µM (active) and 17.6 µM (active) | 15.8 µM (active) | 15.3 µM (active) and 19.9 µM (active) and 17 µM (active) | 17.9 µM (active) | 18.4 µM (active) and 13.7 µM (active) | 18 µM (active) and 17.2 µM (active) | – | – |
| COC(=O)c1c(Cl)nn(C)c1S(=O)(=O)NC(=O)Nc1nc(OC)cc(OC)n1 | inactive | inactive | inactive | inactive | inactive | inactive | inactive | inactive | inactive | inactive | – | – | – | – | – | – | – | – |
| CCN(CC)C(=O)c1cccc(C)c1 | inactive | inactive | inactive | inactive | inactive | inactive | inactive | inactive | – | – | – | – | – | – | – | – | – | – |
| CCC(C)OC(=O)N1CCCCC1CCO (configuration not stated) | inactive | – | inactive | inactive | inactive | inactive | inactive | inactive | inactive | – | – | – | – | – | – | – | – | – |
| C[C@]12C[C@H](O)[C@H]3[C@@H](CCC4=CC(=O)CC[C@@]43C)[C@@H]1CC[C@@H]2C(=O)CO | inactive | inactive | inactive | inactive | inactive | inactive | inactive | inactive | inactive | inactive | – | – | – | – | – | – | 26.6 µM (active) | 55.9 µM (active) |
| CCOC(=O)C(C)Oc1ccc(Oc2cnc3cc(Cl)ccc3n2)cc1 (configuration not stated) | inactive | inactive | inactive | inactive | inactive | inactive | – | inactive | inactive | – | – | – | – | – | – | – | – | – |
| CCC(O)=C1C(=O)CC(C(=O)O)CC1=O (configuration not stated) | inactive | inactive | inactive | inactive | inactive | inactive | inactive | inactive | inactive | – | – | – | – | – | – | – | – | – |
| CC(C)(C)[C@@H](O)[C@@H](Cc1ccc(Cl)cc1)n1cncn1 | – | – | inactive | inactive | inactive | inactive | inactive | inactive | – | – | – | – | – | 41.3 µM (active) | – | – | 90.9 µM (active) | – |
| COc1nc(C)nc(NC(=O)NS(=O)(=O)c2ccccc2OCCCl)n1 | inactive | inactive | inactive | inactive | inactive | inactive | inactive | inactive | inactive | – | – | – | – | 8.66 µM (active) | – | – | – | – |
| COC(=O)c1ccccc1S(=O)(=O)NC(=O)Nc1nc(OC(F)F)cc(OC(F)F)n1 | inactive | inactive | inactive | inactive | inactive | inactive | inactive | inactive | inactive | – | – | – | – | – | – | – | – | – |
| N#CSCSc1nc2ccccc2s1 | inactive | inactive | inactive | inactive | inactive | inactive | inactive | inactive | inactive | – | – | – | 18.1 µM (active) | – | 3.07 µM (active) | – | – | – |
| CCCCOC(=O)[C@@H](C)Oc1ccc(Oc2ccc(C(F)(F)F)cn2)cc1 | inactive | inactive | inactive | inactive | inactive | inactive | inactive | inactive | inactive | – | – | – | – | – | – | – | – | – |
| C[C@]12CC[C@@H]3c4ccc(O)cc4C[C@@H](CCCCCCCCCS(=O)CCCC(F)(F)C(F)(F)F)[C@H]3[C@@H]1CC[C@@H]2O (some centres not stated) | inactive | inactive | inactive | inactive | inactive | inactive | inactive | inactive | inactive | inactive | 1.39 µM (active) | 0.376 µM (active) | – | – | – | – | – | – |
| O=C(c1ccc(O)cc1O)c1ccc(O)cc1O | inactive | inactive | inactive | inactive | inactive | inactive | – | inactive | inactive | – | – | – | 41.3 µM (active) [middle of 4 runs] | – | 100 µM (active) | – | – | – |
| Oc1ccc(C(c2ccc(O)cc2)C(Cl)(Cl)Cl)cc1 | inactive | inactive | inactive | inactive | inactive | inactive | inactive | inactive | – | – | – | – | – | – | – | – | – | – |
| CCCCOC(=O)C(C)Oc1ccc(Oc2ccc(C(F)(F)F)cn2)cc1 (configuration not stated) | inactive | inactive | inactive | inactive | inactive | inactive | inactive | inactive | inactive | inactive | – | – | – | – | – | – | – | – |
| COC(=O)c1ccc(CNS(C)(=O)=O)cc1S(=O)(=O)NC(=O)Nc1nc(OC)cc(OC)n1 | inactive | inactive | inactive | inactive | inactive | inactive | inactive | inactive | inactive | – | – | – | – | – | – | – | – | – |
| CCCOC(=O)c1ccc(C(=O)OCCC)nc1 | inactive | inactive | inactive | inactive | inactive | inactive | inactive | inactive | inactive | inactive | – | – | – | – | – | – | – | – |
